Inconclusive results are not listed. Calls of active or inactive are those of the source. The calls were made as follows: active = hit-call score of the fitted dose curve at least 0.9, where 1 is the maximum; inconclusive = response in the unintended direction; inactive = score below 0.9.

The values that follow come from PubChem BioAssay (EPA / NIEHS).

Estrogen receptor (Homo sapiens), sequence (P03372 whole entry, looked up, the tested form may be a part): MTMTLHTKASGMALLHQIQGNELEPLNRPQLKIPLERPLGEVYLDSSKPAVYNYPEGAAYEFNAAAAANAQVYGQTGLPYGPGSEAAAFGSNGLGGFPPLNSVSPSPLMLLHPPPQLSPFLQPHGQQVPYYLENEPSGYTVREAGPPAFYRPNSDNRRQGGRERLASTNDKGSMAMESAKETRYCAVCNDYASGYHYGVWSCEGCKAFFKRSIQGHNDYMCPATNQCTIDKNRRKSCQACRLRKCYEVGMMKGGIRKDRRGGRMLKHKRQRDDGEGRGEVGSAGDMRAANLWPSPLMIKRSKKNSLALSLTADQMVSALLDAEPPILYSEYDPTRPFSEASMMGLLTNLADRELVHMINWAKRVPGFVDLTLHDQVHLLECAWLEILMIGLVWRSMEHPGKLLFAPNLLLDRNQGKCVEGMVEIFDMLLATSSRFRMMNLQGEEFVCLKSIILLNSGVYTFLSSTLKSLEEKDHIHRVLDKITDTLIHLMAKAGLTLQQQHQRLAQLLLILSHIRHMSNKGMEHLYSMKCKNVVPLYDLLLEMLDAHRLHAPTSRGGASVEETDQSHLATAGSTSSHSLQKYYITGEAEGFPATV

For one test, the target named is Estrogen receptor (Homo sapiens) (UniProt P03372). Put plainly: OT_ER_ERaERa_1440: Odyssey Thera (OT) 24-hour HEK293T Protein-Complementation Assay for Estrogen Receptor-alpha/-alpha Homodimer (AID 2283349).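 Also: hits raise fluorescence above DMSO for agonists and antagonists alike.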 In short, it runs like this:
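Protein-fragment complementation between two human ERα ligand-binding domains (aa 310-547) in stably transfected HEK293T cells was monitored after 24 h treatment, using fluorescence intensity relative to vehicle controls.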
Turning to `N#CN=C(N)N`, the compound was classed as inactive.
In the case of `CCC1(c2ccc(N)cc2)CCC(=O)NC1=O` (stereo unspecified), the compound was classed as inactive.
Turning to `OCc1ccco1`, the compound was called inactive.
Same read-out and setting: the result for `CCCCCCCCSC(=O)Oc1cc(Cl)nnc1-c1ccccc1` reads “inactive”; that for `COP(=O)(OC)OC`, “inactive”.
Consider `Clc1nc(Cl)nc(Cl)n1`, for which the compound was called inactive.
Same read-out and setting: the result for `O=[N+]([O-])c1ccc(O)c([N+](=O)[O-])c1` reads “inactive”; that for `C=C(C)C#N`, “inactive”; that for `c1cc[c]([Hg][c]2ccccc2)cc1`, “inactive”.
As for `C1CCC(NC2CCCCC2)CC1`, the call was inactive.
Take `CC(C#N)CCC#N` (stereo unspecified): the compound was called inactive.
For `C=CC#N`, the compound was classed as inactive.
The same measure, in the same setting: the result for `COc1ccc(C=O)cc1OC` reads “inactive”; that for `CC1(C)Cc2cccc(O)c2O1`, “inactive”.
With `BrCCBr`, the compound was called inactive.
As to `Cc1ccc2ccccc2c1C`, the result was inactive.
Consider `CC(C)c1cccc(C(C)C)c1O`, for which the compound was classed as inactive.
Still for that read-out and setting: the result for `OCC(O)CCl` (stereo unspecified) reads “inactive”; that for `ClC1(Cl)C2(Cl)C3(Cl)C4(Cl)C(Cl)(Cl)C5(Cl)C3(Cl)C1(Cl)C5(Cl)C24Cl` (stereo unspecified), “inactive”.
Same read-out and setting: then `[O-][Cl+2]([O-])O`, with “inactive”; and `CC(C)(OO)c1ccccc1`, with “inactive”.
As to `CC(=O)C=C(C)C`, the AC50 was 26.6 µM (active).
As to `Cn1sc(Cl)cc1=O`, the outcome was inactive.

Another test shares this target. Put plainly: OT_ER_ERaERa_0480: Odyssey Thera (OT) 8-hour HEK293T Protein-Complementation Assay for Estrogen Receptor-alpha/-alpha Homodimer (AID 2283351).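 Also: rise in fluorescence from reassembled reporter fragments on ERα LBD homodimer in nucleus or whole cell.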 In short, it runs like this: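 The readout is complementation of fragments fused to the human ER alpha ligand-binding domain (aa 310-547), stably expressed in HEK293T cells. After 8 h of exposure, the increase in nuclear/cytoplasmic fluorescence was measured by laser scanning cytometry and fitted relative to DMSO.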
Take `N#CN=C(N)N`: the outcome was inactive.
On the same count and under the same terms, the result for `CCC1(c2ccc(N)cc2)CCC(=O)NC1=O` (stereo unspecified) reads “inactive”; that for `OCc1ccco1`, “inactive”; that for `CCCCCCCCSC(=O)Oc1cc(Cl)nnc1-c1ccccc1`, “inactive”.
The same measure, in the same setting: the result for `COP(=O)(OC)OC` reads “inactive”; that for `Clc1nc(Cl)nc(Cl)n1`, “inactive”; that for `O=[N+]([O-])c1ccc(O)c([N+](=O)[O-])c1`, “inactive”.
Take `C=C(C)C#N`: the compound was called inactive.
Same read-out and setting: then `c1cc[c]([Hg][c]2ccccc2)cc1`, with “inactive”; and `C1CCC(NC2CCCCC2)CC1`, with “inactive”; and `CC(C#N)CCC#N` (stereo unspecified), with “inactive”.
On the same count and under the same terms, the result for `C=CC#N` reads “inactive”.
`COc1ccc(C=O)cc1OC`: the outcome was inactive.
Still for that read-out and setting: the result for `CC1(C)Cc2cccc(O)c2O1` reads “inactive”; that for `BrCCBr`, “inactive”; that for `Cc1ccc2ccccc2c1C`, “inactive”.
The same measure, in the same setting: the result for `CC(C)c1cccc(C(C)C)c1O` reads “inactive”; that for `OCC(O)CCl` (stereo unspecified), “inactive”.
For `ClC1(Cl)C2(Cl)C3(Cl)C4(Cl)C(Cl)(Cl)C5(Cl)C3(Cl)C1(Cl)C5(Cl)C24Cl` (stereo unspecified), the outcome was inactive.
Still for that read-out and setting: then `[O-][Cl+2]([O-])O`, with “inactive”.
Still for that read-out and setting: then `CC(C)(OO)c1ccccc1`, with “inactive”; and `CC(=O)C=C(C)C`, with “inactive”.
Consider `Cn1sc(Cl)cc1=O`, for which the call was inactive.
